Data from PubChem BioAssay (NCI).
The panel holds about 83,000 compounds, 20% with a hit somewhere; the sample as a whole holds those more often.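 Single-concentration screen, 48 h exposure, 96-well plates. Endpoint: percent growth. Below 10 = active.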

Experiments:
Assay in all cases: NCI-60 one-dose screen, 48 h (100 = growth as untreated, 0 = no growth, -100 = all killed)
NCI-H322M lung = conditions: 10 µM unless noted
HOP-92 NSCLC = conditions: 10 µM unless noted
NCI-H522 lung = conditions: 10 µM unless noted
COLO 205 colon = conditions: 10 µM
K-562 leukemia = conditions: 10 µM unless noted
LOX IMVI melanoma = conditions: 10 µM unless noted
TK-10 renal = conditions: 10 µM unless noted
CAKI-1 renal = conditions: 10 µM unless noted
CCRF-CEM leukemia = conditions: 10 µM unless noted
MOLT-4 leukemia = conditions: 10 µM
SR leukemia = conditions: 10 µM
SK-OV-3 ovarian = conditions: 10 µM unless noted
IGROV1 ovarian = conditions: 10 µM
HS 578T breast = conditions: 10 µM unless noted
BT-549 breast = conditions: 10 µM
SW-620 colon = conditions: 10 µM unless noted
HCT-116 colon = conditions: 10 µM unless noted
U251 CNS = conditions: 10 µM unless noted
EKVX NSCLC = conditions: 10 µM unless noted

Measured: growth

NS(=O)(=O)c1nc[nH]c1[N+](=O)[O-]
inactive: NCI-H322M lung 110% | HOP-92 NSCLC 68.1% | NCI-H522 lung 109% | COLO 205 colon 113% | K-562 leukemia 101% | LOX IMVI melanoma 101% | TK-10 renal 99.5% | CAKI-1 renal 97.7% | CCRF-CEM leukemia 106% | MOLT-4 leukemia 102% | SR leukemia 102% | SK-OV-3 ovarian 101% | IGROV1 ovarian 115% | HS 578T breast 112% | BT-549 breast 96.7% | SW-620 colon 107% | HCT-116 colon 104%

COc1cc(C2CC(=O)Nc3nc(N)[se]c32)cc(OC)c1OC (stereo unspecified)
inactive: HOP-92 NSCLC 138% | NCI-H522 lung 107% | COLO 205 colon 107% | K-562 leukemia 83.9% | U251 CNS 29.8% | LOX IMVI melanoma 105% | EKVX NSCLC 90% | CAKI-1 renal 113% | CCRF-CEM leukemia 96% | MOLT-4 leukemia 82.7% | SR leukemia 65.8% | SK-OV-3 ovarian 101% | IGROV1 ovarian 62% | HS 578T breast 81.9% | BT-549 breast 130% | SW-620 colon 109% | HCT-116 colon 74.9%

CNC(=O)Oc1cc(C(C)C)ccc1Sc1ccc(C(C)C)cc1OC(=O)NC
inactive: HOP-92 NSCLC 89% | NCI-H522 lung 75.7% | COLO 205 colon 112% | K-562 leukemia 25.6% | U251 CNS 46.2% | LOX IMVI melanoma 62.2% | EKVX NSCLC 69.1% | TK-10 renal 84.7% | CAKI-1 renal 67% | CCRF-CEM leukemia 36.5% | MOLT-4 leukemia 26.8% | SR leukemia 15.8% | SK-OV-3 ovarian 80.1% | HS 578T breast 67.7% | BT-549 breast 94.2% | SW-620 colon 43.6% | HCT-116 colon 66.5%
